Assay results from ChEMBL document CHEMBL1157539, “Thousands of chemical starting points for antimalarial lead identification” (Nature, 2010).

Tested on: Plasmodium falciparum
Assay: GSK_TCMDC: Inhibition of Plasmodium falciparum 3D7 in whole red blood cells, using parasite LDH activity as an index of growth. Test compounds present at 2uM
Type: functional

Row | Structure (SMILES) | Inhibition [%]
1 | CCCCCCN(CCCCCC)CCCCNc1c2ccc(Cl)cc2nc2ccc(OC)cc12.Cl | 100
2 | O=C(NC1CCCC1)c1ccc(N2CCC(NCc3cc4cc(Cl)ccc4[nH]3)CC2)cc1 | 91
3 | CCN(CC)CCN(Cc1ccc(-c2ccc(C(F)(F)F)cc2)cc1)C(=O)Cn1c(CCc2ccccc2F)nc(=O)c2ccccc21.O=C(O)C(O)C(O)C(=O)O | 95
4 | O=C(Nc1ccc(Cl)cc1)c1ccc(CN2CCCN(Cc3ccccc3)CC2)cc1.O=C(O)C(F)(F)F | 96
5 | CCOc1c(OC)ccc2c1CCN(CCN1CCC(CNC(=O)c3ccc(-c4ccc(C#N)cc4)cc3)CC1)C2 | 92
6 | O=C(/C=C/c1ccc(Cl)c(Cl)c1)N1CCC(CN2CCC(Cc3c[nH]c4ccccc34)CC2)CC1 | 98
7 | CC(C)c1cccc(C(C)C)c1NC(=O)NNC(=O)c1ccc(CCN2CCC(c3nc(COCC(F)(F)F)c(-c4ccc(F)cc4)o3)CC2)cc1 | 88
8 | CCC(C)OC(=O)C1=C(C)NC2=C(C(=O)CC(c3ccc(OC)c(OC)c3)C2)C1c1ccc(C)o1 (stereo not given) | 93
9 | O=C(/C=C/c1ccc(Cl)c(Cl)c1)NCCCCCN1CCC(NC(=O)NC2CCCC2)CC1 | 99
10 | CCn1ccc2c(N3CCCCS3(=O)=O)cc(C(=O)N[C@@H](Cc3ccccc3)[C@H](O)CNC3CCCCC3)cc21 | 98
11 | Cc1cccc2nc(-c3ccc(-c4ccc(CNCCNC(=O)c5ccnn5C)cc4)cc3)[nH]c12.O=C(O)C(F)(F)F | 100
12 | CCOc1ccc(Br)cc1/C=C/C(=O)Nc1ccc(C2CCN(C)CC2)cc1 | 100
13 | Cc1nc2ccc(NC(=O)Nc3ccnc4ccc(C(F)(F)F)cc34)cc2o1 | 89
14 | COc1cc(Br)c(NC(=O)Nc2ccc(C(F)(F)F)c(O[C@@H]3CCN(C)C3)c2)cc1OC.Cl | 97
15 | NC1CCCN(Cc2ccc(-c3cccc(-c4nc5ccccc5[nH]4)c3)cc2)C1.O=C(O)C(F)(F)F (stereo not given) | 95
16 | CCc1cccc(-n2c(=O)c3cccnc3n2CC(=O)NC2CCCC2)c1 | 94
17 | O=C(Nc1ccc(-c2nc3ccccc3[nH]2)cc1)C1CCN(Cc2ccc(F)cc2)CC1 | 100
18 | CC1(C)N=C(NC(=O)c2ccc([N+](=O)[O-])cc2)N=C(N)N1OCc1ccc2ccccc2c1 | 95

Row | Structure (SMILES) | Inhibition [%]
19 | CC(C)(C)c1ccc(NC(=O)c2ccc(CN3CCCN(Cc4cccc(C#N)c4)CC3)cc2)cc1.O=C(O)C(F)(F)F | 99
20 | O=C(Nc1ccccc1Cl)c1cc2ccccc2cc1O | 94
21 | c1ccc(COc2ccc(Cn3ccc(-c4ccc(-n5ccnc5)cc4)n3)cc2)cc1.c1ccc(COc2ccc(Cn3nccc3-c3ccc(-n4ccnc4)cc3)cc2)cc1 | 94
22 | COc1ccc2nccc(N3CCC(SCCNCc4cc5c(cn4)OCCO5)C3)c2n1.Cl (stereo not given) | 100
23 | N#Cc1ccc(-c2ccc(C(=O)NC3CCN(CCN4CCc5c(cccc5C(F)(F)F)C4)CC3)cc2)cc1 | 98
24 | CC(C)CSc1cc(C(=O)Nc2cc(Cl)ccc2O)ccn1 | 100
25 | O=C(/C=C/c1ccc(Cl)c(Cl)c1)NCCCCCCN1CCN(C(=O)Nc2cccc(Cl)c2)CC1 | 85
26 | NC1CCN(c2nc(NCCCc3ccc(O)cc3)nc(NCc3ccccc3-c3ccccc3)n2)CC1.O=C(O)C(F)(F)F | 100
27 | CC(C)(C)C1CCc2onc(C(=O)Nc3cc(Cl)ccc3O)c2C1 (stereo not given) | 98
28 | CC1CN(c2cnn(C/C=C/c3ccc(NC(=O)c4ccc(Cl)cc4)cc3)c(=O)c2Cl)CC(C)N1.O=C(O)C(F)(F)F (stereo not given) | 88
29 | CS(=O)(=O)Nc1cccc(-c2cnc3[nH]cc(-c4ccc(CCC(=O)O)cc4)c3c2)c1 | 98
30 | CNC(=O)NC1=NC(C)(C)N(OCc2ccc(Cl)c(Cl)c2)C(NC(=O)NC)=N1 | 99
31 | Nc1ncc(-c2ccsc2)c2ccc(-c3cnc[nH]3)cc12 | 100
32 | COc1c(C2CCN(CCCCNC(=O)c3ccc(-c4ccc(C#N)cc4)c(O)c3)CC2)ccc2c1CCCC2.Cl | 100
33 | CC(C)c1ncc(-c2ccncc2)c(C2CCC(CNC(=O)c3cccnc3)CC2)n1 (stereo not given) | 89
34 | COc1ccccc1-c1csc(C(=O)NCC2CCN(Cc3ccc(C(C)(C)C)cc3)C2)c1.O=C(O)C(F)(F)F (stereo not given) | 93
35 | CC(=O)NCCNc1nccc(N2CCc3ncnc(Nc4ccc(OCc5cccc(F)c5)c(Cl)c4)c3C2)n1 | 100
